Data: PubChem BioAssay (EPA / NIEHS)
Values joined by “and” are separate entries in the source; they are usually repeats but may differ in a detail not shown here. Equal values may be shown once. Where a structure was tested more than once in an assay, its records may differ in their call. Active and inactive are the calls of the source. How the source made its calls: active means hit-call score of the fitted dose curve at least 0.9, where 1 is the maximum; inactive means score below 0.9.

How the values were obtained:
[1] = read-out: Vascular endothelial growth factor receptor 2 (Homo sapiens) (UniProt P35968); assay: BSK_4H_VEGFRII: BioMAP Diversity Plus: 4H Assay for Vascular endothelial growth factor receptor 2 (VEGFR2) Biomarker Activity (AID 2283031); settings: primary human endothelial cells (HUVEC); actives raise or lower the signal;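 on AC50: cell-surface VEGFR2 protein level quantified by ELISA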
In short: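 Primary human umbilical vein endothelial cells (4H system), 24 h exposure; cell-surface VEGFR2 measured by ELISA. Bidirectional fitting versus DMSO; cytotoxicity checked in parallel by SRB total-protein staining.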

[2] = read-out: Human Leukocyte Antigen - DR isotype (HLADR), HLA-DRA (gene 3122); assay: BSK_BE3C_HLADR: BioMAP Diversity Plus: BE3C Assay for Human Leukocyte Antigen - DR isotype (HLADR) Biomarker Activity (AID 2283032); settings: primary human bronchial epithelial cells; actives raise or lower the signal
In short: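 Human primary bronchial epithelial cells (BE3C system) exposed to compound for 24 hours; cell-surface HLA-DR measured by ELISA, fitted bidirectionally relative to DMSO. Total protein by SRB in parallel cultures tracked cytotoxicity.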

[3] = read-out: Interferon-gamma inducible Protein 10 (IP10), CXCL10 (gene 3627); assay: BSK_BE3C_IP10: BioMAP Diversity Plus: BE3C Assay for Interferon-gamma inducible Protein 10 (IP10) Biomarker Activity (AID 2283034); settings: primary human bronchial epithelial cells; actives raise or lower the signal
In short: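 Primary human bronchial epithelial cells, with IP-10 measured by ELISA 24 hours after chemical dosing. Bidirectional fit against DMSO; cytotoxicity checked by SRB total protein staining in parallel cultures.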

[4] = read-out: Monokine induced gamma interferon (MIG), CXCL9 (gene 4283); assay: BSK_BE3C_MIG: BioMAP Diversity Plus: BE3C Assay for Monokine induced gamma interferon (MIG) Biomarker Activity (AID 2283035); settings: primary human bronchial epithelial cells; actives raise or lower the signal
In short: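 Primary human bronchial epithelial cells treated for 24 h; MIG levels measured by ELISA, fitted bidirectionally versus DMSO. Parallel SRB total-protein staining assessed cytotoxicity.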

[5] = read-out: Plasminogen activator inhibitor-1 (PAI1), SERPINE1 (gene 5054); assay: BSK_BE3C_PAI1: BioMAP Diversity Plus: BE3C Assay for Plasminogen activator inhibitor-1 (PAI1) Biomarker Activity (AID 2283037); settings: primary human bronchial epithelial cells; actives raise or lower the signal
In short: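 Primary human bronchial epithelial cells (BE3C system) exposed 24 h; PAI-1 quantified by ELISA. Parallel sulforhodamine B staining of total protein flags cytotoxicity. Bidirectional fit versus DMSO.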

[6] = read-out: urokinase plasminogen activator (uPA), PLAU (gene 5328); assay: BSK_BE3C_uPA: BioMAP Diversity Plus: BE3C Assay for urokinase plasminogen activator (uPA) Biomarker Activity (AID 2283038); settings: primary human bronchial epithelial cells; actives raise or lower the signal
In short: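 Primary human bronchial epithelial cells, uPA measured by ELISA 24 h after dosing. Bidirectional change relative to DMSO; cytotoxicity checked in parallel cultures by sulforhodamine B total-protein staining.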

[7] = read-out: Urokinase-type plasminogen activator receptor (uPAR), PLAUR (gene 5329); assay: BSK_BE3C_uPAR: BioMAP Diversity Plus: BE3C Assay for Urokinase-type plasminogen activator receptor (uPAR) Biomarker Activity (AID 2283039); settings: primary human bronchial epithelial cells; actives raise or lower the signal
In short: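 Primary human bronchial epithelial cells dosed for 24 h; uPAR quantified by ELISA with bidirectional fitting against DMSO. Overt cytotoxicity assessed in parallel cultures by SRB total-protein staining (0.1% SRB, 560 nm).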

[8] = read-out: Interleukin-6 (IL6), IL6 (gene 3569); assay: BSK_CASM3C_IL6: BioMAP Diversity Plus: CASM3C Assay for Interleukin-6 (IL6) Biomarker Activity for (AID 2283040); settings: primary human coronary artery smooth muscle cells; actives raise or lower the signal
[9] = read-out: Interleukin-8 (IL8), CXCL8 (gene 3576); assay: BSK_CASM3C_IL8: BioMAP Diversity Plus: CASM3C Assay for Interleukin-8 (IL8) Biomarker Activity (AID 2283042); settings: primary human coronary artery smooth muscle cells; actives raise or lower the signal;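 further: IL-8 protein level quantified by ELISA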
[10] = read-out: Human Leukocyte Antigen - DR isotype (HLADR), HLA-DRA (gene 3122); assay: BSK_CASM3C_HLADR: BioMAP Diversity Plus: CASM3C Assay for Human Leukocyte Antigen - DR isotype (HLADR) Biomarker Activity (AID 2283043); settings: primary human coronary artery smooth muscle cells; actives raise or lower the signal;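 further: cell-surface HLA-DR protein level quantified by ELISA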
[11] = read-out: Macrophage colony-stimulating factor (MCSF), CSF1 (gene 1435); assay: BSK_CASM3C_MCSF: BioMAP Diversity Plus: CASM3C Assay for Macrophage colony-stimulating factor (MCSF) Biomarker Activity (AID 2283044); settings: primary human coronary artery smooth muscle cells; actives raise or lower the signal;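 further: M-CSF protein amount quantified by ELISA after 24 h exposure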
[12] = read-out: Low-density lipoprotein receptor (LDLR), LDLR (gene 3949); assay: BSK_CASM3C_LDLR: BioMAP Diversity Plus: CASM3C Assay for Low-density lipoprotein receptor (LDLR) Biomarker Activity (AID 2283045); settings: primary human coronary artery smooth muscle cells; actives raise or lower the signal;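 further: LDLR protein level on the cell surface quantified by ELISA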
[13] = read-out: Monocyte Chemoattractant Protein-1 (MCP1), CCL2 (gene 6347); assay: BSK_CASM3C_MCP1: BioMAP Diversity Plus: CASM3C Assay for Monocyte Chemoattractant Protein-1 (MCP1) Biomarker Activity (AID 2283046); settings: primary human coronary artery smooth muscle cells; actives raise or lower the signal;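 further: MCP-1 level quantified by ELISA 24 h after dosing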
[14] = BSK_CASM3C_Proliferation: Cell Proliferation Assessment in the BioMAP Diversity Plus: CASM3C Assay (AID 2283047); settings: primary human coronary artery smooth muscle cells;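 further: sulforhodamine B total protein stain as relative cell number at 560 nm; sub-confluent cells exposed 48 h before staining; fitted both ways against DMSO so gain or loss of cell number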
[15] = read-out: Monokine induced gamma interferon (MIG), CXCL9 (gene 4283); assay: BSK_CASM3C_MIG: BioMAP Diversity Plus: CASM3C Assay for Monokine induced gamma interferon (MIG) Biomarker Activity (AID 2283048); settings: primary human coronary artery smooth muscle cells; actives raise or lower the signal
[16] = read-out: serum amyloid A (SAA), SAA1 (gene 6288); assay: BSK_CASM3C_SAA: BioMAP Diversity Plus: CASM3C Assay for serum amyloid A (SAA) Biomarker Activity (AID 2283049); settings: primary human coronary artery smooth muscle cells; actives raise or lower the signal;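 further: SAA protein level quantified by ELISA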
[17] = BSK_CASM3C_SRB: Viability Assessment in the BioMAP Diversity Plus: CASM3C Assay (AID 2283050); settings: primary human coronary artery smooth muscle cells
[18] = read-out: Tissue plasminogen activator (tPA), PLAT (gene 5327); assay: BSK_BE3C_tPA: BioMAP Diversity Plus: BE3C Assay for Tissue plasminogen activator (tPA) Biomarker Activity (AID 2283041); settings: primary human bronchial epithelial cells; actives raise or lower the signal;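 further: tPA level quantified by ELISA one day after compound addition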
In short: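 Primary human bronchial epithelial cells in the BE3C system, exposed to compound for 24 h. tPA was quantified by ELISA; DMSO served as baseline, with gain or loss of signal fitted. Cytotoxicity checked in parallel cultures by SRB total-protein staining.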

[19] = read-out: Transforming growth factor beta 1 (TGFb1), TGFB1 (gene 7040); assay: BSK_BE3C_TGFb1: BioMAP Diversity Plus: BE3C Assay for Transforming growth factor beta 1 (TGFb1) Biomarker Activity (AID 2283036); settings: primary human bronchial epithelial cells; actives raise or lower the signal
In short: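 Primary human bronchial epithelial cells dosed with chemical; TGF-b1 measured by ELISA 24 h after dosing. Bidirectional curve fitting against DMSO negative control; SRB total-protein staining in parallel cultures gauged cytotoxicity.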

Measured: AC50

CC(=O)c1ccc(C)cc1
active: [1] 1450 nM
inactive: [1] | [2] | [3] | [4] | [5] | [6] | [7] | [8] | [9] | [10] | [11] | [12] | [13] | [14] | [15] | [16] | [17]

CC(C)CCCC(C)(C)O
not listed: [19]
inactive: all other assays above

O=C(O)C(F)(F)C(F)(F)C(F)(F)C(F)(F)C(F)(F)C(F)(F)C(F)(F)C(F)F
active: [2] 12.5 µM and 3.23 µM | [3] 30 µM and 38.3 µM
not listed: [18] | [19]
inactive: all other assays above

O=C(O)C(F)(F)OC(F)(F)C(F)(F)OC(F)(F)C(F)(F)C(F)(F)C(F)(F)F
inactive: [1] | [4] | [5] | [6] | [7] | [8] | [9] | [10] | [11] | [12] | [13] | [14] | [15] | [16] | [17]
active: [2] 21.2 µM and 13.3 µM | [3] 46.8 µM and 41.4 µM | [13] 48000 nM

CC1=CC(C)C(C=O)C(C)C1 (centres undefined) (tested in a mixture with another compound)
not listed: [18]
inactive: all other assays above

CCOC(=O)C=Cc1ccccc1
not listed: [18]
inactive: all other assays above

O=S(=O)(O)C(F)(F)C(F)(F)OC(F)(F)C(F)(F)F
active: [16] 44.9 µM and 20 µM
not listed: [18] | [19]
inactive: all other assays above

O=S1(=O)CC(Cl)(Cl)C(Cl)(Cl)C1
inactive: [1]
active: [2] 960 nM | [3] 1.07 µM | [4] 2040 nM | [19] 582 nM | [5] 1610 nM | [6] 1080 nM | [7] 1660 nM | [8] 1440 nM | [9] 1300 nM | [10] 421 nM | [11] 908 nM | [12] 389 nM | [13] 1110 nM | [14] 113 nM | [15] 2220 nM | [16] 764 nM | [17] 820 nM

C=CC(=O)OCC(CO)(COC(=O)C=C)COC(=O)C=C
inactive: [5]
active: [1] 661 nM | [2] 336 nM | [3] 0.818 µM | [4] 2030 nM | [19] 1400 nM | [6] 631 nM | [7] 2720 nM | [8] 835 nM | [9] 1250 nM | [10] 567 nM | [11] 1070 nM | [12] 1310 nM | [13] 792 nM | [14] 302 nM | [15] 1240 nM | [16] 5460 nM | [17] 1610 nM

C=C(F)C(=O)OC(C(F)(F)F)C(F)(F)F
not listed: [18] | [19]
inactive: all other assays above

O=C(c1ccc(OCCN2CCCCC2)cc1)c1c(-c2ccc(O)cc2)sc2cc(O)ccc12
active: [2] 20300 nM | [3] 39.2 µM | [4] 37200 nM | [19] 31900 nM | [5] 22400 nM | [6] 34000 nM | [7] 31800 nM | [8] 20100 nM | [10] 26100 nM | [12] 6830 nM | [14] 23000 nM | [17] 34400 nM
inactive: [1] | [9] | [13] | [15] | [16]
